From PubChem BioAssay AID602474 (National Center for Advancing Translational Sciences (NCATS), 2012)
Records with an inconclusive call do not appear. Entries that show only a call come without a potency. Active and inactive are the calls of the source. The call rests on the fitted dose curve; in most records, active means well fitted inhibition curve with a large enough effect; inconclusive means small, poorly fitted or top-dose-only effect; inactive means no such curve, though single readings can be large or run the other way.

Biological target: Luciferin 4-monooxygenase (Photinus pyralis) (UniProt P08659)
Sequence (P08659 whole entry, looked up): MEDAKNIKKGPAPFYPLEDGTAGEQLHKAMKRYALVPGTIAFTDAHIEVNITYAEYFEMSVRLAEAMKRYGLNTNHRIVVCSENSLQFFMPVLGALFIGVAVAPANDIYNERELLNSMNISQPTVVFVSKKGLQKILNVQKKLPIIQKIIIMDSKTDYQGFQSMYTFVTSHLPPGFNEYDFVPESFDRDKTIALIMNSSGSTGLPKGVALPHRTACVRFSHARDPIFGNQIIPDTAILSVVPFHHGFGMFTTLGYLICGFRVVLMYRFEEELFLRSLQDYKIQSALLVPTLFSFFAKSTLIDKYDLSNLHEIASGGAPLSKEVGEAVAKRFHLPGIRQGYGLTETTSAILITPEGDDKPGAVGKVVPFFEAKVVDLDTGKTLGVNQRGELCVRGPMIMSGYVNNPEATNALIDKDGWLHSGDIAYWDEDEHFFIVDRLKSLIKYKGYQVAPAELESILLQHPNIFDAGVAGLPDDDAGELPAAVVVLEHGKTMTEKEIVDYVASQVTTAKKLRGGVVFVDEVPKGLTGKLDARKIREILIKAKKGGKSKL
Test: FLuc inhibitory activity for the follow-up compounds in a biochemical assay with a commercial detection reagent - BriteliteTM Plus (PerkinElmer)
Settings: purified FLuc, Britelite Plus luminescence; series mostly up to 38.3 µM
From the text: NCGC Assay Overview: Firefly (Photinus pyralis) luciferase is one of the most commonly used transcriptional reporters. It is considered one of the more dynamically responsive reporters - that is, responsive to changes in reporter transcription - as it requires no post-translational modifications and is enzymatically active directly after protein synthesis (Wood, 1998). With no endogenous expression in mammalian cells and without the requirement of external excitation, it offers very little background signal, thus generally providing excellent signal to background for most assays. Previous profiling work to determine the prevalence of compounds that affect FLuc enzymatic activity (PubChem AID 411) identified that ~3% of the MLSMR library (then at ~72K) inhibited FLuc (Auld et al., 2008). […] Of the compounds identified in this profile that inhibited FLuc, 151 compounds were selected for further analysis, in an effort to better understand their mode of inhibiting FLuc. The assay described here was to determine the activity of the compounds in a FLuc assay that used a commercial formulation of detection reagent (BriteliteTM Plus; PerkinElmer).
NCGC Assay Protocol Summary: Reagents: Britelite Plus detection reagent; 50mM Tris acetate, pH 7.5; 10nM P. pyralis luciferase (Sigma #L9506) Control compounds used were two known firefly luciferase inhibitors (3-(5-(3-chlorophenyl)-1,2,4-oxadiazol-3-yl)benzoic acid and 5-(2-fluorophenyl)-3-phenyl-1,2,4-oxadiazole), and DMSO. Assay Summary: Three microliters of buffer containing firefly luciferase (final concentrations: 50mM Tris acetate, 10nM P. pyralis luciferase) are dispensed into each well of a Greiner white, solid-bottom 1536-well format plate using a flying reagent dispenser (FRD). These assay plates were then treated with 23nL of compound or DMSO using a Kalypsys pin tool, which allows for delivery of a 12-point intraplate titration of each compound to the assay plate (quantitative HTS), with final compound concentrations ranging from approximately ~38uM to 0.2nM. Three microliters of 2X Britelite Plus detection reagent was then delivered by FRD to each well. Luciferase activity was then measured using a ViewLux CCD imager (PerkinElmer), with an average exposure time of 2-30 seconds (2X binning, medium/high gain).

Question: `CCOc1ccc2nc(NC(=O)c3ccoc3C)sc2c1` was tested. Which Potency did it give?
Answer: The Potency was 2000 nM (active).

Question: For `O=C(Nc1ccccc1C(=O)O)c1cc(S(=O)(=O)Nc2ccccc2)ccc1Cl`, which Potency is on record?
Answer: Its Potency is “inactive”.

Question: How did the Potency turn out when `Cc1ccc2sc(-c3ccc(NC(=O)c4cc(-n5cnnc5)ccc4Cl)cc3)nc2c1` was run?
Answer: Its Potency is “inactive”.

Question: For `CCc1noc(C)c1C(=O)Nc1nc2ccc(OC)cc2s1`, which Potency is on record?
Answer: Its Potency is 50.4 nM (active).

Question: With `O=C(Nc1ccccc1C(=O)O)c1ccc(NC(=O)C2CC2)cc1` as the compound, how does the Potency read?
Answer: The Potency was 4490 nM (active).

Question: Which Potency does the source give for `Cc1ccc(S(=O)(=O)N2CCOCC2)cc1C(=O)Nc1ccccc1C(=O)O` here?
Answer: Its Potency is “inactive”.

Question: For `O=C(Nc1ccccc1C(=O)O)c1cccc(NC(=O)c2ccccc2Br)c1`, which Potency is on record?
Answer: Its Potency is “inactive”.

Question: How did the Potency turn out when `C/C(=N\NC(=O)c1ccccc1NC(=O)c1ccc(Cl)cc1)c1ccncc1` was run?
Answer: Its Potency is 15.9 nM (active).

Question: With `Nc1ccc2nc(-c3ccccc3)sc2c1` as the compound, how does the Potency read?
Answer: Its Potency is 634 nM (active).

Question: For `CCn1c(C)nc2cc(-c3nc4n(n3)Cc3ccccc3-4)ccc21`, which Potency is on record?
Answer: Its Potency is 71.1 nM (active).

Question: With `O=C(O)c1ccccc1NC(=O)c1ccccc1Nc1ccccc1` as the compound, how does the Potency read?
Answer: Its Potency is “inactive”.

Question: `O=C(O)c1cccc(NC(=O)c2ccc(COc3ccc(Cl)cc3)cc2)c1` was tested. Which Potency did it give?
Answer: The Potency was “inactive”.

Question: With `O=C(COC(=O)c1ccccc1[N+](=O)[O-])c1ccc2c(c1)OCO2` as the compound, how does the Potency read?
Answer: The Potency was 17.9 nM (active).

Question: For `Cc1ccc(C(=O)Nc2cccc(C(=O)O)c2)cc1S(=O)(=O)N1CCCCC1`, which Potency is on record?
Answer: The Potency was 2830 nM (active).

Question: For `COc1ccc2nc(NC(=O)c3ccc4ncsc4c3)sc2c1`, which Potency is on record?
Answer: The Potency was 25200 nM (active).

Question: `O=C(Nc1ccccc1-c1nc2ccccc2s1)c1cccnc1` was tested. Which Potency did it give?
Answer: The Potency was “inactive”.

Question: Which Potency does the source give for `COc1ccc(NS(=O)(=O)c2cccc(C(=O)Nc3ccccc3C(=O)O)c2)cc1` here?
Answer: Its Potency is “inactive”.

Question: For `Cc1c(NS(C)(=O)=O)cccc1-c1nc2ccccc2s1`, which Potency is on record?
Answer: Its Potency is “inactive”.

Question: Which Potency does the source give for `O=C(O)c1cccc(NC(=O)c2ccc(Cl)c(S(=O)(=O)N3CCCCCC3)c2)c1` here?
Answer: Its Potency is 3180 nM (active).

Question: Which Potency does the source give for `COc1cc(OC)cc(C(=O)Nc2ccc(-c3nc4ccccc4s3)c(C)c2)c1` here?
Answer: Its Potency is 113 nM (active).

Question: `COc1ccc(C(=O)Nc2nc3ccc(OC)cc3s2)cc1` was tested. Which Potency did it give?
Answer: Its Potency is “inactive”.

Question: `O=C(O)c1cccc(NC(=O)c2cccc(S(=O)(=O)N3CCc4ccccc4C3)c2)c1` was tested. Which Potency did it give?
Answer: The Potency was “inactive”.

Question: How did the Potency turn out when `COc1ccc(C(=O)Nc2ccccc2C(=O)N/N=C/c2ccc(O)c(OC)c2)cc1` was run?
Answer: Its Potency is 2 nM (active).

Question: For `c1ccc2sc(-c3ccc4c(c3)OCO4)nc2c1`, which Potency is on record?
Answer: The Potency was 1790 nM (active).

Question: For `COc1ccc2nc(NC(=O)c3ccc([N+](=O)[O-])o3)sc2c1`, which Potency is on record?
Answer: Its Potency is 3560 nM (active).

Question: With `CCOc1ccc2nc(NC(=O)Cc3cccs3)sc2c1` as the compound, how does the Potency read?
Answer: The Potency was “inactive”.

Question: `COc1cc(OC)cc(C(=O)Nc2ccccc2-c2nc3ccccc3s2)c1` was tested. Which Potency did it give?
Answer: Its Potency is “inactive”.

Question: `Nc1ccc(-c2nc3ccc(N)cc3s2)cc1` was tested. Which Potency did it give?
Answer: Its Potency is 565 nM (active).

Question: Which Potency does the source give for `O=C(O)c1ccc(NC(=O)c2cc(S(=O)(=O)N3CCCCC3)c(Cl)cc2Cl)cc1` here?
Answer: Its Potency is “inactive”.

Question: How did the Potency turn out when `CN(C)S(=O)(=O)c1ccc(C(=O)Nc2ccccc2C(=O)O)cc1` was run?
Answer: Its Potency is “inactive”.

Question: `COc1ccc2nc(NC(=O)C3CCN(S(=O)(=O)c4cccs4)CC3)sc2c1` was tested. Which Potency did it give?
Answer: Its Potency is “inactive”.

Question: How did the Potency turn out when `Cc1ccc(C(=O)Nc2ccccc2C(=O)O)cc1S(=O)(=O)N1CCCCCC1` was run?
Answer: Its Potency is 8950 nM (active).

Question: How did the Potency turn out when `COc1ccc2nc(NC(=O)c3cccs3)sc2c1` was run?
Answer: Its Potency is “inactive”.

Question: For `Nc1ccc(-c2nc3cc(N)ccc3s2)cc1`, which Potency is on record?
Answer: Its Potency is 4000 nM (active).

Question: For `Cn1c(N/N=C/c2cc3ccccc3nc2Cl)nc2ccccc21`, which Potency is on record?
Answer: Its Potency is 12600 nM (active).

Question: `CCOc1ccc(C(=O)Nc2ccccc2C(=O)O)cc1` was tested. Which Potency did it give?
Answer: The Potency was 3560 nM (active).

Question: For `CCOc1ccc2nc(NC(=O)c3cc([N+](=O)[O-])ccc3N3CCOCC3)sc2c1`, which Potency is on record?
Answer: The Potency was “inactive”.

Question: For `Cc1cccc(NS(=O)(=O)c2cccc(C(=O)Nc3cccc(C(=O)O)c3)c2)c1`, which Potency is on record?
Answer: The Potency was “inactive”.

Question: `O=C(Nc1ccccc1C(=O)O)c1cccc(NC(=O)c2ccccc2Cl)c1` was tested. Which Potency did it give?
Answer: Its Potency is “inactive”.

Question: For `COc1ccc(C(=O)Nc2cccc(C(=O)O)c2)cc1S(=O)(=O)N1CCCC1`, which Potency is on record?
Answer: The Potency was “inactive”.
